From PubChem BioAssay
mHTT CaM bind: mHTT-calmodulin interaction abrogation; P42858; AlphaScreen His-mHTT/GST-CaM binding, luminescence; inhibition, % at 15 µM; 3.6% of 190,000 active; AID 1671202;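 also: 0% = both proteins with DMSO and 100% = one protein alone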
Pf apPOL inh: Pf-apPOL DNA polymerase inhibition. Recombinant Pf-apPOL, molecular beacon fluorescence, 1.5 h. inhibition, % at 10 µM. 0.25% of 210,000 active
An asterisk follows results filed as active; . = not tested or not shown. Shown are actives, neighbours in structure and some others; about 3.5% of the full set was active somewhere. Rule as the data show it: active = inhibition above about 50%; inactive = the rest.

SMILES	mHTT CaM bind	Pf apPOL inh
COc1ccc(-c2coc3c4c(ccc3c2=O)OCN(C2CC(C)(C)NC(C)(C)C2)C4)cc1OC	1.9	-4.9
Cc1cc(C)n(-c2c3c(nc4c(-c5ccccc5)c(C)nn24)CCC3)n1	-7.5	-2.5
O=C(COc1ccccc1F)NCCn1nc(-c2ccco2)ccc1=O	2.1	-2.4
C=CCc1ccccc1OCC(O)CN1CCCCC1 (stereo not drawn)	-5.9	-5.6
O=C(c1ccoc1)N1CCCC2(C1)Nc1ccccc1NC2=NCc1ccccc1 (stereo not drawn)	99.7*	4.3
COc1ccc(C=C2Oc3c(CN(C)C)c(O)c(CN(C)C)c(C)c3C2=O)c(OC)c1OC	8.2	-11.8
CC(C)CCNC(=O)C1CCc2sc(C(=O)N3CCOCC3)cc2C1 (stereo not drawn)	0.4	-7.5
Cn1nc(C(=O)NCc2ccc(F)cc2)c2c1CCN(C(=O)C1CCC1)C2	28.2	-7.5
Cc1oc(C2CCN(C(=O)Nc3cccc(Cl)c3)CC2)nc1C(=O)N(C)C	-7.6	3.2
COc1cc(OC)c(OC)cc1C=C1Oc2c(ccc(O)c2CN2CCCC(C)C2)C1=O (stereo not drawn)	51.3*	-1.3
COc1ccc(Cl)cc1NC(=O)N1CCN(CCc2ccccc2)CC1	.	-2.9
COc1ccccc1CNC(=O)c1oc2ccc(S(=O)(=O)N3CCC(C)CC3)cc2c1C	-3.0	-3.1
COc1cc(/C=C(\C#N)c2nc(-c3ccc(Cl)cc3Cl)cs2)ccc1O	3.6	2.1
O=C(N1CCC(c2cnn(-c3cccc(F)c3)c2)CC1)C1(c2ccccc2)CC1	5.8	-2.6
COc1cc(C2C(C#N)=C(N)Oc3nc[nH]c(=O)c32)cc(OC)c1OC (stereo not drawn)	-2.0	-2.2
Cc1ccc(CN2CCc3nc(N4CCC(C)CC4)ncc3C2)cc1C	71.8*	1.8
O=C1CCN(Cc2ccccc2)CCN1[C@H](COc1ccccc1)c1ccccc1	84.8*	-3.6
CCn1c(=O)c2c(ncn2C(C)c2ccccc2)n(-c2cccc(C)c2)c1=O (stereo not drawn)	2.8	2.5
COC(=O)c1cc(Nc2ccccc2OC)c2cccc(OC)c2n1	0.4	0.5
COc1ccc(C2=C/C(=C3/c4ccccc4-c4ncccc43)C(=O)O2)c(OC)c1	22.0	-5.2
O=C(Nc1ccccc1)c1cc(S(=O)(=O)Nc2ccc(F)cc2)ccc1Br	-2.5	-13.5
COc1ccc(NC(=O)c2c(-c3c(Cl)cccc3Cl)noc2C)c([N+](=O)[O-])c1	52.6*	11.4
COc1ccc(NC(=O)c2sc3nc4c(c(-c5ccc(C)o5)c3c2N)CCCC4)cc1	69.0*	-3.1
Cc1ccc(CNC(=O)c2cc3n(n2)CCCN(Cc2ccc(Cl)cc2)C3=O)o1	0.4	-4.1
Cc1ccc(NC(=O)c2cc3cc(Br)ccc3oc2=O)c(Br)c1	-2.0	85.0*
SMILES	mHTT CaM bind	Pf apPOL inh
Cc1c(C2CCN(C(=O)c3cccs3)CC2)noc1N	1.6	3.3
O=C1c2cccnc2C(=O)N1c1ccc(N2C(=O)c3cccnc3C2=O)c(Cl)c1	63.0*	-0.4
CCN1CCN(c2ncc3c(n2)CCN(Cc2ccc(Cl)c(F)c2)C3)CC1	62.6*	0.8
Brc1ccc2c(c1)NC(c1ccccc1)=NC(c1ccncc1)=N2	70.7*	-5.0
Fc1cccc(C2CC(c3cccs3)Nc3nnnn32)c1 (stereo not drawn)	-6.0	5.7
O=C1c2cccnc2C(=O)N1c1ccc(-c2ccc([N+](=O)[O-])cc2)cc1	1.0	-6.5
CCn1cc(CN2CCC(C(=O)NCc3ccc(N(C)C)cc3)CC2)c2cc(OC)ccc21	55.8*	-1.6
Cc1ccc(-c2nc(C(=O)Nc3ccc(F)cc3)cs2)n1C	58.1*	1.6
Cc1sc(/C=C(/C#N)C(N)=S)cc1Br	33.3	.
O=C1OC(c2ccc(Cl)cc2Cl)=N/C1=C\c1ccccc1[N+](=O)[O-]	-3.0	-1.3
Cc1ccc(C)c(NS(=O)(=O)c2cn(C)c3ncccc23)c1	54.6*	91.2*
Cc1cc(N2CCN(C)CC2)nc2ccc(NC(=O)/C=C/c3cccc(Cl)c3)cc12	94.0*	-7.9
CN(C)C(=O)NC(c1ccccc1)c1cc([N+](=O)[O-])c2cccnc2c1O (stereo not drawn)	100.0*	-10.1
COc1ccc(C=NN=C(NC(=O)Nc2ccccc2)SCc2ccc(F)cc2)cc1	.	-10.4
O=C(Nc1ccc(F)c(F)c1)c1ccc(Cl)cc1	-19.3	-1.0
COc1cccc(N2C(=O)CC(N3CCN(c4ccccc4Cl)CC3)C2=O)c1 (stereo not drawn)	23.9	-4.7
O=C(CCc1c[nH]c2ccccc12)N1CCc2c(nc3cc(-c4ccccc4)[nH]n3c2=O)C1	7.5	9.6
Cc1cccc(CNC(=O)c2cn3c(n2)CN(CC(C)C)CC3)c1	26.4	-7.1
O=C(c1ccc(Cl)cc1)N1CCC(n2c(-c3ccco3)nc3cccnc32)C1 (stereo not drawn)	76.9*	-7.5
COc1ccc(C(=O)N2CC(=O)Nc3ccc(Cl)cc3C2c2ccc(F)cc2)c(OC)c1 (stereo not drawn)	43.0	-3.0
Cn1cc(C(=O)NCCn2nc(-c3ccco3)ccc2=O)nn1	-4.9	1.4
Cn1c(C(=O)N2CCN(c3ccccc3)CC2)cc2c1CCN(Cc1cccc(F)c1)C2	65.6*	-7.1
CCCc1cc(C2CCCN2C(=O)Cc2ccc(OCC)cc2)no1 (stereo not drawn)	13.9	-2.9
CCC1CN(C(=O)Nc2ccc(OC)cc2)c2ccccc2O1 (stereo not drawn)	1.1	2.5
Cc1ccnc(N2CCC(C(=O)NCc3ccco3)CC2)n1	1.9	0.5
SMILES	mHTT CaM bind	Pf apPOL inh
COc1ccc(C(=O)N2CCC(n3c(-c4ccco4)nc4cccnc43)C2)cc1OC (stereo not drawn)	34.0	-5.5
Cc1cc(O)c(C(C[N+](=O)[O-])c2ccc(Cl)cc2Cl)c(=O)o1 (stereo not drawn)	3.0	1.6
Cc1nc(-c2cccnc2)nc2c1CCC(=O)N2Cc1ccccn1	1.5	-12.1
CCCCC1=NN(C(=O)c2cccc(Cl)c2)C(O)(C(F)(F)F)C1 (stereo not drawn)	-9.0	56.6*
CCCOC(=O)c1ccc(Oc2c(C)oc3cc(OC)ccc3c2=O)cc1	-3.8	-3.5
COC(=O)c1cc2ccccc2oc1=O	-1.9	-0.7
CN(C)C(=O)c1csc(N2CCN(c3cccc(Cl)c3)CC2)n1	52.9*	-3.8
CN(CCCNC(=O)c1ccc2c(c1)NC(=O)C(N1CCCCC1)S2)Cc1ccccc1 (stereo not drawn)	5.0	-21.0
COC(=O)c1ccc(C=C2Oc3c(ccc(O)c3CN3CCCCC3C)C2=O)cc1 (stereo not drawn)	51.5*	-27.9
CCc1ccc(C2Nc3ccccc3NC3=C2C(=O)CC(c2ccccc2)C3)s1 (stereo not drawn)	42.0	-34.3
O=C1Nc2ccccc2S/C1=C\c1ccccc1F	11.0	35.6
N#CC1=C(O)NC(=O)C([n+]2ccccc2)C1c1ccccc1I (stereo not drawn)	34.0	7.0
O=C1Nc2ccc(I)cc2C1=Cc1cc(Br)c(O)c(Br)c1	.	-123.7
COc1ccccc1C1CN(C(=O)c2ccccc2C)CC1C(=O)NC1CC1 (stereo not drawn)	10.6	-2.4
CN1CCc2cc(C(CNC(=O)c3ccccc3Br)N3CCOCC3)ccc21 (stereo not drawn)	38.3	-24.3
O=C(c1nccc2ccccc12)N1CCc2nc3cc(-c4ccccc4)[nH]n3c(=O)c2C1	56.2*	-0.2
